The nature of experiment [1]: antimalarial activity against Dd2 strain (AID 2302;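 active = growth inhibition above 50% at the single 2 µM test dose, taken to imply half-maximal potency below 2 µM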;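 also: 0% = DMSO untreated growth and 100% = chloroquine plus artemisinin killed control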). The following applies: P. falciparum Dd2 in RBCs, LDH growth readout, 72 h; at 2 µM; active compounds read high.
Experiment [2] can be described thus: HepG2 cytotoxicity, primary screen, cytotoxicity control for P. falciparum antimalarial project, cell-based, ATP luminescence (AID 2303;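 active = inhibition above 50%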;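 also: 0% = DMSO wells and 100% = digitonin-killed cells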). The following applies: HepG2 viability, 24-48 h, at 10 µM, active compounds read high.
The target of experiment [3] is L-lactate dehydrogenase (Plasmodium falciparum (isolate CDC / Honduras)) (UniProt Q27743). Put plainly: PfLDH activity inhibition – cell lysate, 3D7 strain, counter-screen for P. falciparum growth inhibition project (AID 2304).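 Also: 0% = vehicle and 100% = reference inhibitor.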 The following applies: P. falciparum 3D7 crude extract, LDH APAD/NBT absorbance; at 2 µM; active compounds read high. Background: A counterscreen serves to expose hits that act by an unwanted route or on another target.

Experiment [4] is described as follows: inhibition of 3D7 malaria parasite growth – strain 3D7 (AID 2306).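 Also: 0% = DMSO wells and 100% = chloroquine plus artemisinin control wells.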 The settings on record: P. falciparum 3D7 erythrocytic growth, LDH absorbance, 72 h; at 2 µM; active compounds read high.
Experiment [5] concerns the target Calcium-dependent protein kinase 1 (Plasmodium falciparum (isolate 3D7)) (UniProt P62344). Put plainly: PfCDPK1 kinase inhibitors, biochemical, TCAMS library (AID 1159585; cut-off not given, nearly all actives have IC50 up to about 0.98 µM;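 also: inhibitors leave more ATP so luminescence rises with inhibition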). The following applies: recombinant PfCDPK1, Kinase-Glo ATP depletion luminescence.
The target in experiment [6] is Plasmodium falciparum protein kinase 6 (PK6, PF3D7_1337100) (UniProt Q8IDW1). Put plainly: PfPK6 kinase inhibitors, biochemical, TCAMS library (AID 1159586). The following applies: recombinant PfPK6, Kinase-Glo ATP depletion luminescence.
The target of experiment [7] is Protein kinase 7 (PK7), Plasmodium falciparum 3D7 (PF3D7_0213400) (UniProt Q7YTF7). The experiment in a line: inhibition of Plasmodium PK7 catalytic activity – biochemical, TCAMS antimalarial set, Kinase-Glo luminescence (AID 1159587). The settings on record: recombinant PfPK7, Kinase-Glo ATP depletion luminescence. Background: Kinase-Glo measures the ATP left after a reaction by luminescence.

Experiment [8] concerns the target Calcium-dependent protein kinase 4 (Plasmodium falciparum (isolate 3D7)) (UniProt Q8IBS5). Put plainly: PfCDPK4 kinase inhibitors, biochemical, TCAMS library (AID 1159588; cut-off not given, nearly all actives have IC50 up to about 0.91 µM). The following applies: recombinant PfCDPK4, Kinase-Glo ATP depletion luminescence.

Unmarked numbers belong to inactive results. For some of these results: Measured potencies and affinities stand elsewhere. Active and inactive are the calls of the source. Unless noted, no rule for the calls is given here.

A word on the inhibition: it is the change of the read-out against control, counted positive when it falls.

Plasmodium falciparum protein kinase 6 (PK6, PF3D7_1337100), sequence (Q8IDW1 1-305): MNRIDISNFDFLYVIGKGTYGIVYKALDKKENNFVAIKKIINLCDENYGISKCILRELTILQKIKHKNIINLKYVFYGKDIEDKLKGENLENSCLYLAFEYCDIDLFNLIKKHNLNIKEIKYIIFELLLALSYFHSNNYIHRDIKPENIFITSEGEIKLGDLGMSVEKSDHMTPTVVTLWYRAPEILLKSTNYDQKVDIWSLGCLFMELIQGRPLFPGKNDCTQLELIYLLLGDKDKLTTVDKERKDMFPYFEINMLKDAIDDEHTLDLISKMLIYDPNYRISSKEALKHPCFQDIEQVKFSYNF
Calcium-dependent protein kinase 4 (Plasmodium falciparum (isolate 3D7)), sequence (Q8IBS5 whole entry, looked up): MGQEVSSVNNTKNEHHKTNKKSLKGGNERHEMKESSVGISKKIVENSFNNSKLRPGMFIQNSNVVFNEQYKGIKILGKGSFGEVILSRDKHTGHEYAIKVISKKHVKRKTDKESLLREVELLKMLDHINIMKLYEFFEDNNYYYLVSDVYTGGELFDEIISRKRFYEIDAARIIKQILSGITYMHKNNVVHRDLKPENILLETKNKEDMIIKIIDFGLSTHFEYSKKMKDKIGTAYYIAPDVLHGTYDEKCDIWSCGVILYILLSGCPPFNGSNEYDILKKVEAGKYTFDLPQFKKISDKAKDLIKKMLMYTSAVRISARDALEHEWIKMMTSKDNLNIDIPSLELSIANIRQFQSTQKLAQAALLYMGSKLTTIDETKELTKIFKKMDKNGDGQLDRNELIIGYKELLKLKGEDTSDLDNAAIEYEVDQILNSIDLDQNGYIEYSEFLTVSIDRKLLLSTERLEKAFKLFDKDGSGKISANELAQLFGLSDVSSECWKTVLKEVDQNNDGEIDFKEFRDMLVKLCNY
Protein kinase 7 (PK7), Plasmodium falciparum 3D7 (PF3D7_0213400), sequence (Q7YTF7 1-343): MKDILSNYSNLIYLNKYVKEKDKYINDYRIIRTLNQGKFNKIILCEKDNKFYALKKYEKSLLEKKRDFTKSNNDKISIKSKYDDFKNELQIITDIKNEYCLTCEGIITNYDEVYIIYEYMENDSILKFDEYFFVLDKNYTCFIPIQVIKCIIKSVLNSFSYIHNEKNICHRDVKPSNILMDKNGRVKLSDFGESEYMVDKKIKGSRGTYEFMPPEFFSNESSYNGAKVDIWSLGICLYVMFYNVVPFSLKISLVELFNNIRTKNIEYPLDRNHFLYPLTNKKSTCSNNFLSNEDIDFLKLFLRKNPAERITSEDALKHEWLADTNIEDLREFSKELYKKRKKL
Calcium-dependent protein kinase 1 (Plasmodium falciparum (isolate 3D7)), sequence (P62344 whole entry, looked up): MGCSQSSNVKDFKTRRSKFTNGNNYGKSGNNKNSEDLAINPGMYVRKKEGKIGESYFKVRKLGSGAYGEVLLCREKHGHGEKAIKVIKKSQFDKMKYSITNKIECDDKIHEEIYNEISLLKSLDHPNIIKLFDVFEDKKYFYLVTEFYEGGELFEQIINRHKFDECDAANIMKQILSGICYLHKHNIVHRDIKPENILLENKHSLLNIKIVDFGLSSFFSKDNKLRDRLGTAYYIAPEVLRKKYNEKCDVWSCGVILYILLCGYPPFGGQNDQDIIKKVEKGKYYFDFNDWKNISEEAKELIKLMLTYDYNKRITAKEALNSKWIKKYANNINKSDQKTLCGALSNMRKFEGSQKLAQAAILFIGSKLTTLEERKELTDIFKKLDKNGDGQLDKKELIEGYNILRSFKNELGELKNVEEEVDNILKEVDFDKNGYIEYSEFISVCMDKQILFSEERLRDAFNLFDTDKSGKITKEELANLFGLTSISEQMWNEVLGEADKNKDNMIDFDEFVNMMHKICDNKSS
L-lactate dehydrogenase (Plasmodium falciparum (isolate CDC / Honduras)), sequence (Q27743 whole entry, looked up): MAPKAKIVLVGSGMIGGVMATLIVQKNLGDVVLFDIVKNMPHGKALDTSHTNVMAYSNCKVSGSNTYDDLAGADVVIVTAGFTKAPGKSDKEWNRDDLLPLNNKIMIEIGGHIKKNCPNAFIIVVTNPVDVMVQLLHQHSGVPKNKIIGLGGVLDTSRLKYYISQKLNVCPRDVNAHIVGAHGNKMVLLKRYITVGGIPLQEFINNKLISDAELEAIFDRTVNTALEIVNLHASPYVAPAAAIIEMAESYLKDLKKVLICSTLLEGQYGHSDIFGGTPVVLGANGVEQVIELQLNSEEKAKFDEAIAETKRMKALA

On to `COc1ccc2nccc([C@@H](O)CN3CCC(NCc4ccc5c(c4)oc(=S)n5C)CC3)c2c1`, for which the growth inhibition in experiment [1] was 68% (active); in experiment [4], 100% (active). The inhibition in experiment [2] was 14%; in experiment [3] it was -6%. Moreover, the outcome in experiment [5], in experiment [6], in experiment [7] and in experiment [8] was inactive.

For `O=C(O[C@H]1CN[C@H](C#Cc2cc3c(Nc4ccc(OCc5cccc(F)c5)c(Cl)c4)ncnc3s2)C1)N1CCCC1`, the growth inhibition was 67% (active) in experiment [1] and 99% (active) in experiment [4]. For the same compound, the figures for the inhibition in experiment [2] and in experiment [3] were 11% and -7%, respectively. Moreover, the result in experiment [5], in experiment [6], in experiment [7] and in experiment [8] was inactive.

Consider `CN(C)CCCn1c(N)c(-c2nc3ccccc3[nH]2)c2nc(C#N)c(C#N)nc21`, for which the growth inhibition in experiment [1] was 101% (active); in experiment [4], 102% (active). Further, the figures for the inhibition in experiment [2] and in experiment [3] were 100% (active) and -1%, respectively. Also, the result in experiment [5], in experiment [6], in experiment [7] and in experiment [8] was inactive.

On to `COc1ccc(NC(=O)/C=C/c2ccc(Cl)c(Cl)c2)cc1N1CCN(C)CC1`, for which the growth inhibition in experiment [1] is 20%; in experiment [4], 90% (active). The inhibition in experiment [2] was 23%; in experiment [3], -3%. Besides, the outcome in experiment [5], in experiment [6], in experiment [7] and in experiment [8] was inactive.

In the case of `CN1C(=O)C(=O)N(CCCCCON=C(N)N)C1=S`, the growth inhibition was 1% in experiment [1] and 101% (active) in experiment [4]. The values for the inhibition in experiment [2] and in experiment [3] were 21% and -1%, respectively. In addition, the result in experiment [5], in experiment [6], in experiment [7] and in experiment [8] was inactive.

Regarding `Cc1ccc(NC(=O)c2cccc(CN3CCCN(Cc4cccc(O)c4)CC3)c2)cc1`, the growth inhibition in experiment [1] is 3%; in experiment [4] it was 82% (active). Also, the inhibition in experiment [2] is 22%; in experiment [3], 1%. Moreover, the result in experiment [5], in experiment [6], in experiment [7] and in experiment [8] was inactive.

`CCc1ccc(S(=O)(=O)Nc2ccc(CCN(C)C3CCN(C)CC3)cc2)cc1`: the values for the growth inhibition in experiment [1] and in experiment [4] were 9% and 86% (active), respectively. In addition, the inhibition in experiment [2] is 25%; in experiment [3] it was -4%. Further, the result in experiment [5], in experiment [6], in experiment [7] and in experiment [8] was inactive.

With `CCN(CC)Cc1ccc2c(=O)cc(CCc3cccc(F)c3F)n(CC(=O)N(Cc3ccc(-c4ccc(C(F)(F)F)cc4)cc3)C(C)C)c2c1`, the growth inhibition in experiment [1] is 63% (active); in experiment [4] it was 102% (active). The values for the inhibition in experiment [2] and in experiment [3] were 82% (active) and -6%, respectively. Also, the outcome in experiment [5], in experiment [6], in experiment [7] and in experiment [8] was inactive.

For `O=S(=O)(NCCN1CCCC1)c1cccc(-c2ccc(CNCc3ccsc3)cc2)c1`, the growth inhibition in experiment [1] is 31%; in experiment [4] it was 101% (active). For the same compound, the inhibition was 33% in experiment [2] and 6% in experiment [3]. In addition, the result in experiment [5], in experiment [6], in experiment [7] and in experiment [8] was inactive.

Take `CO/C(=C\C=C\c1cc2cc(Cl)c(Cl)cc2[nH]1)C(=O)NCCCN1CCN(c2cccc(OCC(=O)Nc3cccc(C(=O)c4ccccc4)c3)c2)CC1`: the growth inhibition was 88% (active) in experiment [1] and 94% (active) in experiment [4]. In addition, the inhibition is 48% in experiment [2] and 2% in experiment [3]. Also, the outcome in experiment [5], in experiment [6], in experiment [7] and in experiment [8] was inactive.

In the case of `CN(C)CC1CCCN1Cc1ccccc1-c1cnn(C)c(=O)c1Oc1cccc(C#N)c1` (stereo not given), the growth inhibition in experiment [1] is 15%; in experiment [4] it was 92% (active). Further, the inhibition is 26% in experiment [2] and 4% in experiment [3]. Moreover, the outcome in experiment [5], in experiment [6], in experiment [7] and in experiment [8] was inactive.

Turning to `CCCOc1ccc(-c2nonc2NC(=O)c2cccc(OC)c2)cc1OCCC`, the growth inhibition in experiment [1] is 100% (active); in experiment [4], 94% (active). The inhibition in experiment [2] is 18%; in experiment [3], 0%. In addition, the outcome in experiment [5], in experiment [6], in experiment [7] and in experiment [8] was inactive.

`Cn1nc(-c2ccc(NC(=O)Nc3cc(C(F)(F)F)ccc3F)cc2)c2cnc(NCCCCN3CCCC3)nc21`: the growth inhibition in experiment [1] was 74% (active); in experiment [4] it was 98% (active). For the same compound, the inhibition in experiment [2] is 88% (active); in experiment [3] it was -3%. Moreover, the outcome in experiment [5], in experiment [6], in experiment [7] and in experiment [8] was inactive.

With `Cc1ccccc1CN1CCCN(Cc2ccc(C(=O)Nc3ccc(Cl)cc3)cc2)CC1`, the growth inhibition is 15% in experiment [1] and 93% (active) in experiment [4]. The inhibition in experiment [2] was 48%; in experiment [3], 3%. Also, the result in experiment [5], in experiment [6], in experiment [7] and in experiment [8] was inactive.

On to `COc1ccc2cc(CNCCCCCCNCc3ccc4cc(OC)ccc4c3)ccc2c1`, for which the results for the growth inhibition in experiment [1] and in experiment [4] were 92% (active) and 100% (active), respectively. In addition, the results for the inhibition in experiment [2] and in experiment [3] were 100% (active) and -6%, respectively. For the same compound, the result in experiment [5], in experiment [6], in experiment [7] and in experiment [8] was inactive.

As for `C[C@@H]1CN(c2ncc(-c3ccc(CNC4Cc5ccccc5C4)cc3)cn2)C[C@H](C)N1`, the growth inhibition is 78% (active) in experiment [1] and 85% (active) in experiment [4]. Also, the inhibition in experiment [2] was 27%; in experiment [3] it was -10%. The result in experiment [5], in experiment [6], in experiment [7] and in experiment [8] was inactive.

For the compound `CN(C)CCOc1cc(NC(=O)Nc2ccc(-c3ccccc3)cc2)ccc1I`, the growth inhibition was 45% in experiment [1] and 101% (active) in experiment [4]. Also, the inhibition in experiment [2] is 9%; in experiment [3], -3%. In addition, the outcome in experiment [5], in experiment [6], in experiment [7] and in experiment [8] was inactive.

Take `CCC(C)Oc1ccc2nc(N)nc(N)c2c1Cl` (stereo not given): the growth inhibition was -1% in experiment [1] and 96% (active) in experiment [4]. For the same compound, the figures for the inhibition in experiment [2] and in experiment [3] were 57% (active) and -2%, respectively. The outcome in experiment [5], in experiment [6], in experiment [7] and in experiment [8] was inactive.

Consider `O=C(NCCN1CCCCC1)c1cc2cc(-c3ccccc3)ccc2n1S(=O)(=O)c1ccccc1`, for which the results for the growth inhibition in experiment [1] and in experiment [4] were -1% and 90% (active), respectively. Besides, the inhibition is 15% in experiment [2] and 2% in experiment [3]. For the same compound, the outcome in experiment [5], in experiment [6], in experiment [7] and in experiment [8] was inactive.

Consider `CCN(CC)CCCN(CCCN(CC)CC)c1cc(C)nc(Nc2ccc3cc(Br)ccc3c2)n1`, for which the results for the growth inhibition in experiment [1] and in experiment [4] were 73% (active) and 100% (active), respectively. Further, the inhibition in experiment [2] was 12%; in experiment [3], 3%. Further, the result in experiment [5], in experiment [6], in experiment [7] and in experiment [8] was inactive.
